Gal4-VP16 FLuc: VP16 counterscreen qHTS for inhibitors of ROR gamma transcriptional activity; Drosophila S2 Gal4-VP16 UAS-luciferase, luminescence, 20 h; Potency, µM (titrated, usually from 53.6 µM), for the others: top-dose activity, negative = inhibition, hits mostly inhibitors; 3.5% of 310,000 active; AID 2546, 2010;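 note: Gal4-VP16 expression switched on by copper sulfate through the metallothionein promoter; nearly all actives have a fitted effect of over 50% in size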
TDP1 inh: qHTS Assay for Inhibitors of Tyrosyl-DNA Phosphodiesterase (TDP1); recombinant TDP1, AlphaScreen DNA substrate cleavage; Tyrosyl-DNA phosphodiesterase 1 (Homo sapiens), Q9NUW8; Potency, µM (top dose mostly 130 µM), for the others: at the top dose activity change, negative = inhibition, actives largely listed as inhibitors; 0.28% of 350,000 active; note: nearly all actives have a fitted effect of over 40% in size
Target sequence (Q9NUW8 whole entry, looked up): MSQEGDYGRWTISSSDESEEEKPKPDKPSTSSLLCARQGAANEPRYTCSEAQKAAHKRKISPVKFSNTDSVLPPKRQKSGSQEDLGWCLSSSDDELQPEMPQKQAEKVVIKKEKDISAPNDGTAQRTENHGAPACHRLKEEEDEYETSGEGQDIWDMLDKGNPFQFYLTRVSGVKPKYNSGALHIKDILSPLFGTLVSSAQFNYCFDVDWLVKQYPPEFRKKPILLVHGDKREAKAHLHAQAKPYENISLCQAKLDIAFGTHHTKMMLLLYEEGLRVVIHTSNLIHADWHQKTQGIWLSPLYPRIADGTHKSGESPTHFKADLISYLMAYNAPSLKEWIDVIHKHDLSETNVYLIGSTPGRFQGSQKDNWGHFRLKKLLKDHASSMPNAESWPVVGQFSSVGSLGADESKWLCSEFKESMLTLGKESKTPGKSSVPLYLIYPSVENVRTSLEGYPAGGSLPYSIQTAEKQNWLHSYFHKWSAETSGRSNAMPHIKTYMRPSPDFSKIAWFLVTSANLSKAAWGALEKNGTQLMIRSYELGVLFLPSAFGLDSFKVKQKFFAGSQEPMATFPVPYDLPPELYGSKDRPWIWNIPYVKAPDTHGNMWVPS
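Recombinant human Tdp1 (E. coli-expressed, 1 nM final) preincubated with compounds 15 min at room temperature, then 5'-biotin/3'-phosphotyrosine-FITC DNA substrate (15 nM final) added for 5 min. AlphaScreen beads (10 ug/ml final) added 10 min; cleavage lowers signal.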
TDP1 cell noCPT: qHTS for Inhibitors of human tyrosyl-DNA phosphodiesterase 1 (TDP1): qHTS in cells in absence of CPT; DT40 Tdp1-/- hTDP1 cells, no CPT, ATP luminescence, 48 h; 15% of 420,000 active; Potency, µM (doses to about 46.2 µM), for inactives: at the top dose activity change, negative = growth inhibition, most hits filed as inhibitors; note: nearly all actives have a fitted effect of over 55% in size
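Seeded 400 DT40-hTDP1 cells/well (vehicle DMSO, no 20 nM CPT); pinned compounds; ≥48 hr at 37 °C; CellTiter-Glo luminescence as viability measure.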
RORgamma inh: qHTS for inhibitors of ROR gamma transcriptional activity. Nuclear receptor ROR-gamma (Mus musculus), P51450. Drosophila S2 Gal4-RORgamma UAS-luciferase reporter, 20 h. Potency, µM (titrated, usually from 53.6 µM), without a hit: at the top dose activity change, negative = inhibition, hits mostly inhibitors. 5.4% of 310,000 active. AID 2551, 2010; note: nearly all actives have a fitted effect of over 60% in size
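ROR gamma transcriptional activity was tracked as Gal4-UAS luciferase output in stably transfected Drosophila Schneider cells, with compound added 1 hr before 700 uM copper sulfate induction and a 20 hr ambient-temperature incubation.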
DT40 TDP1 CPT: qHTS for Inhibitors of human tyrosyl-DNA phosphodiesterase 1 (TDP1): qHTS in cells in presence of CPT | chicken DT40 Tdp1-/-;hTDP1 cells + 20 nM CPT, ATP luminescence, 48 h | Potency, µM (highest dose often 46.2 µM), without a hit: at the highest dose activity change, negative = growth inhibition, hits mostly inhibitors | 12% of 420,000 active; note: nearly all actives have a fitted effect of over 55% in size
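Cell growth measured by CellTiter-Glo luminescence after a minimum 48 h, 37 C compound exposure with 20 nM CPT in Tdp1-knockout DT40 cells stably expressing hTDP1, seeded 400/well; qHTS titration format.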
* hit, by the source's call; ? = inconclusive; / = not tested or not shown; [ ] = dose if it differs, or a comment. Shown are actives, neighbours in structure and some others; about 19% of the full set was active somewhere. Calls come from the whole dose curve; as a rule, active = well fitted curve in the direction sought with a large enough effect; inconclusive = small, poorly fitted or top-dose-only effect, or another doubt; inactive = no such curve, though single readings can be large; an effect the other way counts as inactive or inconclusive. % is set by controls: 0 for no effect and ±100 for the full control effect; potency is the fitted concentration of half-maximal effect.

SMILES	Gal4-VP16 FLuc	TDP1 inh	TDP1 cell noCPT	RORgamma inh	DT40 TDP1 CPT
CC1Cc2ccccc2N1C(=O)CCS(=O)(=O)c1cccs1 (stereo not given)	5%	0%	-7%	?	-2%
O=C(CCS(=O)(=O)c1ccc(Br)cc1)NCc1ccc(F)cc1	-1%	50µM*	-11%	5%	4%
Cc1ccccc1S(=O)(=O)NCc1ccc(N2CCN(C)CC2)cc1	-1%	-3%	?	7%	?
COc1ccc(N2CCN(C(=O)c3ccc4c(=O)n(Cc5ccc6c(c5)OCO6)c(=O)[nH]c4c3)CC2)cc1	-3%	-2%	6%	9%	-6%
Cc1noc2ncnc(N3CCCC(C(=O)Nc4cc(F)ccc4F)C3)c12 (stereo not given)	/	6%	12µM*	/	13µM*
COc1ccc2cc(CCNC(=O)c3cccc([N+](=O)[O-])c3)c(=O)[nH]c2c1	0%	6%	?	-17%	23µM*
Cc1c(CC(Cl)(Cl)Cl)c2c(n1O)CC(C)(C)CC2=O	?	6%	?	-66%	?
CCOC(=O)CSc1nc2ccccc2c(=O)n1CCC(=O)NCCc1ccc(OC)c(OC)c1	-3%	2%	-20%	-10%	-7%
CCCCCCCCN1C(=O)[C@H](CC(=O)N2CCCCC2)C[C@@]2(C(=O)OC)CCCCC=C12	/	/	26µM*	/	?
COc1ccc(OC)c(S(=O)(=O)N2CCC(C(=O)NC3CCCCCC3)CC2)c1	8%	/	?	24%	4%
CCOC(=O)c1c(NC(C)=O)sc2c1CCC(C=O)=C2Sc1ccccc1	?	8%	6.5µM*	?	6.5µM*
O=C(Nc1ccccc1)c1sc(Cl)nc1-c1ccccc1	25%	-1%	?	19%	?
Cc1ccc(OCCn2c(Br)nc3c2c(=O)n(C)c(=O)n3C)cc1	-26%	2%	18µM*	?	12µM*
O=C(N[C@@H](Cc1ccc(O)cc1)C(=O)O)c1cccnc1	0%	9%	-1%	-3%	4%
COc1ccc(CNC(NC(=O)c2ccccc2)(C(F)(F)F)C(F)(F)F)cc1	10µM*	1%	?	?	?
Cc1ccc(-c2cc(C(=O)N3CCN(c4ncccn4)CC3)c3ccccc3n2)cc1	?	7%	16µM*	?	?
N=c1n(CCOc2ccccc2)c2ccccc2n1CCN1CCOCC1	-1%	3%	-5%	0%	-3%
COc1ccc(N2C(=O)CS(=O)(=O)C23C(=O)N(Cc2cccc(F)c2)c2ccccc23)cc1OC (stereo not given)	/	0%	?	/	-24%
O=C1c2ccccc2-c2cc([N+](=O)[O-])c([N+](=O)[O-])cc21	/	/	0.5µM*	/	0.4µM*
O=C(Nc1ccccn1)Nc1cccs1	10µM*	-1%	-19%	22%	-31%
O=c1oc2ccccc2c(N2CCCCC2)c1[N+](=O)[O-]	-13%	2%	16µM*	23%	16µM*
COc1ccc(C2CC(c3cccc(C(F)(F)F)c3)=NN2c2ccc(S(N)(=O)=O)cc2)cc1 (stereo not given)	/	-9%[56.1 µM]	26µM*	/	?
O=C(CSc1nnc(NC(=O)C2CC(=O)N(c3ccccc3)C2)s1)NC1CCCC1 (stereo not given)	12%	4%	-4%	-19%	2%
COc1ccc(S(=O)(=O)N2CCCC(C(=O)Nc3cccnc3)C2)cc1Cl (stereo not given)	?	2%	15µM*	?	16µM*
